High-throughput results from PubChem.
ELG1 DNA repair: inhibitors of ELG1-dependent DNA repair in HEK293T cells. HEK293T ELG1-luciferase reporter, luminescence, 16 h; DNA damage induced by 5-fluorouridine. Potency, µM (series often up to 46.1 µM), for the others: top-dose activity change, negative = inhibition, actives largely listed as inhibitors. actives 2.3% (n = 330,000); further: potency means the concentration at half of the fitted maximal effect; nearly all actives have a fitted effect of over 55% in size
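Quantitative HTS, concentration-response format. 2,000 cells/well co-treated with 5-fluorouridine and compound, 16 hr in 5% CO2 at 37 °C; ONE-Glo luminescence read after 30 min.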
TDP1 cell noCPT: qHTS for Inhibitors of human tyrosyl-DNA phosphodiesterase 1 (TDP1): qHTS in cells in absence of CPT; DT40 Tdp1-/- hTDP1 cells, no CPT, ATP luminescence, 48 h; Potency, µM (doses to about 46.2 µM), for the others: top-dose activity change, negative = growth inhibition, actives largely listed as inhibitors; actives 15% (n = 420,000); further: potency means the concentration at half of the fitted maximal effect; nearly all actives have a fitted effect of over 55% in size
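Growth of hTDP1-complemented DT40 Tdp1-knockout cells is measured by ATP luminescence after at least 48 hr compound exposure at 37 °C, with DMSO substituting for the 20 nM CPT used in the parallel screen.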
DT40 TDP1 CPT: DT40-hTDP1 cell growth loss with CPT; chicken DT40 Tdp1-/-;hTDP1 cells + 20 nM CPT, ATP luminescence, 48 h; Potency, µM (top dose mostly 46.2 µM), for the others: at the top dose activity change, negative = growth inhibition, hits mostly inhibitors; actives 12% (n = 420,000); AID 686979; further: potency means the concentration at half of the fitted maximal effect; nearly all actives have a fitted effect of over 55% in size
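Cell growth measured by CellTiter-Glo luminescence after a minimum 48 h, 37 C compound exposure with 20 nM CPT in Tdp1-knockout DT40 cells stably expressing hTDP1, seeded 400/well; qHTS titration format.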
Gal4-VP16 FLuc: Gal4-VP16 reporter inhibition counter-screen; Drosophila S2 Gal4-VP16 UAS-luciferase, luminescence, 20 h; Potency, µM (titrated, usually from 53.6 µM), for inactives: at the highest dose activity, negative = inhibition, hits mostly inhibitors; AID 2546; actives 3.5% (n = 310,000);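 further: Gal4-VP16 expression switched on by copper sulfate through the metallothionein promoter; potency means the concentration at half of the fitted maximal effect; nearly all actives have a fitted effect of over 50% in size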
RORgamma inh: blocks mouse ROR gamma transcriptional activity | Drosophila S2 Gal4-RORgamma UAS-luciferase reporter, 20 h | Potency, µM (highest dose often 53.6 µM), for the others: at the top dose activity change, negative = inhibition, hits mostly inhibitors | actives 5.4% (n = 310,000) | AID 2551; further: potency means the concentration at half of the fitted maximal effect; nearly all actives have a fitted effect of over 60% in size
Target sequence (P51450 whole entry, looked up, the tested form may be a part): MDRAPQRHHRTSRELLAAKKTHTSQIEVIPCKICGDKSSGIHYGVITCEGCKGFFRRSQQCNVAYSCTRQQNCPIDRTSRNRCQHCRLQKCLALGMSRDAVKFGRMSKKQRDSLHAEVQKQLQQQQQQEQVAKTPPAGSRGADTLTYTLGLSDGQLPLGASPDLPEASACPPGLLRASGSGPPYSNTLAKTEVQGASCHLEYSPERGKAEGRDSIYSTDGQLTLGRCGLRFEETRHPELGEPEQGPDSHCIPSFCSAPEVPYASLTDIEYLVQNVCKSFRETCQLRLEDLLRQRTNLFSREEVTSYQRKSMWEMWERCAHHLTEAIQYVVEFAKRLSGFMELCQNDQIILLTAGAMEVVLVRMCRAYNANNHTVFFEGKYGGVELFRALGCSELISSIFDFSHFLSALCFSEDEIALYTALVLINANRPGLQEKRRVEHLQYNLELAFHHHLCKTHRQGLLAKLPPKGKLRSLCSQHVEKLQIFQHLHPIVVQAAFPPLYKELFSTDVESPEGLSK
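Luciferase reporter read in Schneider cells carrying Gal4-RORγ (mouse) and UAS-Photinus luciferase; cells given compound 1 h before 700 uM copper sulfate induction, then incubated 20 h at ambient temperature.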
IL1B secr inh: inflammasome signaling inhibition, IL-1 beta readout; activity change, % at 57.5 µM; THP-1 LPS/ATP IL-1B secretion, AlphaLISA, 16 h; active compounds read low; actives 4.7% (n = 360,000); in the data active means activity change below about -50%; inconclusive means mostly about -30% to -49%
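THP-1 cells pretreated 1 hr with compounds (up to 57.5 uM final), then stimulated with LPS (250 ng/mL final) plus ATP (1.25 mM final); secreted IL-1B measured by AlphaLISA after 16 hr, decreased signal indicating inhibition.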
Starred values were filed as active, the others as inactive; ? = inconclusive; nt = no result given; ! = not confirmed by another sample; [ ] = another dose, or the depositor's remark. This is a sample that favours compounds with a hit; in the whole collection about 21% have one here. Unless noted, the call rests on the fitted dose curve; in most records, active means well fitted curve in the direction sought with a large enough effect; inconclusive means small, poorly fitted or top-dose-only effect, or another doubt; inactive means no such curve, though single readings can be large; an effect the other way counts as inactive or inconclusive. On the % scale 0 is the no-effect control and ±100 the full control effect.

SMILES | ELG1 DNA repair | TDP1 cell noCPT | DT40 TDP1 CPT | Gal4-VP16 FLuc | RORgamma inh | IL1B secr inh
O=[N+]([O-])c1cc(-c2nc(-c3ccncc3)no2)ccc1NCc1ccccc1 | nt | -24% | -19% | nt | nt | nt
COc1ccc(S(=O)(=O)N2CCCC2c2cccs2)cc1 (configuration not stated) | -14% | 8.2µM* | 5.8µM* | -12% | 30% | 0
O=c1c(-c2ccccc2)nc2cnc(N3CCNCC3)nc2n1Cc1cccs1 | nt | ? | ? | -6% | -23% | nt
Cc1cccc(NC(=O)c2cccc(OC(=S)N3CCOCC3)c2)c1 | 7% | 15µM* | ? | ? | 19% | 17
Cc1cc(SCC(=O)Nc2ccc(O)cc2)n2nc(C)c(-c3ccccc3)c2n1 | ? | ? | ? | 11% | -14% | -80*
CCOc1ccc(CN(CC)C(=O)Cc2c[nH]c3ccccc23)cc1OC | -6% | 15µM* | ? | -9% | 33% | 0
Cc1ccc(S(=O)(=O)NC2=C(N3CCN(Cc4ccccc4)CC3)C(=O)c3ccccc3C2=O)cc1 | ? | 16µM* | 23µM* | 9% | 1% | -11
CCN(c1ccccc1)S(=O)(=O)c1nnc(NC(=O)C(C)(C)C)s1 | 7.3µM* | 18% | -37% | -1% | 4% | -5
COc1cc2c(cc1OC)C(c1cccs1)N(C(=O)c1cccnc1)CC2 (configuration not stated) | 10% | 2.9µM* | 4.6µM* | 7% | 11% | 50
O=C(NCc1ccco1)Nc1ccc2nsnc2c1 | 22% | 15µM* | 18µM* | nt | -14%[0.365 µM] | -75*
CCCCN(C(C)=O)c1c(N)n(CCC)c(=O)n(CC(=O)Nc2cc(Cl)cc(Cl)c2)c1=O | 3% | -16% | 8% | -6% | 15% | ?
CN(C)c1ccc(CNC(=O)C2Cc3c(-c4ccccc4Oc4ccccc4)ccnc3O2)cc1 (configuration not stated) | nt | ? | ? | nt | nt | -8
Cc1ccc(CNC(=O)Cn2ccn(-c3cccc(Cl)c3)c(=O)c2=O)cc1 | nt | -29% | -28% | nt | nt | nt
O=C(COc1cc(Cl)ccc1Cl)N1CCNC1=O | 15% | 0% | 49% | nt | nt | 5
CCCC(=O)N1CCOCC1c1cc(C(=O)NCc2ccccc2)no1 (configuration not stated) | nt | 8% | -1% | nt | nt | 14
O=C(CNC(=O)c1ccccc1)N/N=C/c1ccc([N+](=O)[O-])o1 | ? | 23µM* | 9.2µM* | 18µM* | -28% | 17
CC1CCCN(C(=O)COC(=O)CNC(=O)c2sc3ccccc3c2Cl)C1 (configuration not stated) | 13% | 3% | 4% | nt | nt | -5
COc1ccc(CNC(=O)c2ccc(-c3nc(CSc4ccccc4)c(C)o3)cc2)cc1OC | nt | -20% | -20% | nt | nt | nt
Cc1ccccc1C(=O)N/N=C1\SCC(=O)N1Cc1ccco1 | -5% | -5% | 6% | ? | -20% | 27
CC12CCC(=O)N1C(C(=O)NNC(=O)COc1cccc(C(F)(F)F)c1)CS2 (configuration not stated) | 10% | -17% | -13% | nt | nt | -3
COc1ccc(-c2n(CC(=O)OC3CC(C)CCC3C(C)C)c3ccccc3[n+]2C)cc1 (configuration not stated) | 13% | 0.41µM* | 0.46µM* | -12% | 0% | -201*
Cc1ccc(C(=O)N2CCC3CC2c2cc(-c4ccc5c(c4)OCO5)ccc23)cc1 (configuration not stated) | nt | 13µM* | 16µM* | nt | nt | 3
C=C(C)COc1ccc(-c2n[nH]c(C)c2-c2ccc(Br)cc2)c(O)c1 | ? | ? | 18µM* | 4.5µM* | 3.2µM* | -92*
CC(C)Cn1c(SCC(=O)O)nnc1-c1cccc(S(=O)(=O)N2CCOCC2)c1 | 9% | 22% | -14% | nt | nt | 0
NC1=NC[C@@H](Cc2ccc(O)cc2)N1CCc1cc(C(F)(F)F)cc(C(F)(F)F)c1 | 5% | 21µM* | ? | 2% | 24% | ?
